We go through 8 compounds from PubChem BioAssay (NCI).

About 83,000 compounds went through this panel and 20% of them were active in at least one assay; those are over-represented in the sample as a whole.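 For each line, cells grew in 96-well plates with the test compound present at a single concentration for 48 hours.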 A number with no mark means an inactive call. Activity calls are given as the source filed them. Rule for the calls: active = growth percent below 10; inactive = the rest.

Among the test systems are K-562 leukemia; MALME-3M melanoma; MDA-MB-231 breast; RXF 393 renal; SF-295 CNS; SF-539 CNS; UACC-257 melanoma; M14 melanoma; HCT-15 colon; HT29 colon; SNB-75 CNS; SNB-19 CNS; U251 CNS; PC-3 prostate; SK-MEL-5 melanoma; UACC-62 melanoma; LOX IMVI melanoma; SK-MEL-28 melanoma; SK-MEL-2 melanoma; SF-268 CNS.
Holding throughout (assay): NCI-60 one-dose screen, 48 h (100 = growth as untreated, 0 = no growth, -100 = all killed)
Holding throughout (settings): 10 µM

Turning to `COc1ccc(-c2nnc(-c3c(-c4ccccc4)nc4ncccn34)o2)cc1OC`, the growth with K-562 leukemia was 88.8%; with MALME-3M melanoma it was 121%; with MDA-MB-231 breast it was 91.3%; with RXF 393 renal, 98.3%; with SF-295 CNS it was 101%; with SF-539 CNS it was 94.5%. Further, the growth in the assay on UACC-257 melanoma is 96.7%; in the assay on M14 melanoma, 119%; in the assay with HCT-15 colon, 100%; in the assay on HT29 colon it was 102%; in the assay on SNB-75 CNS it was 74.1%; in the assay on SNB-19 CNS, 100%. Besides, the growth is 101% in the assay on U251 CNS; 97.9% in the assay with PC-3 prostate; 95.4% with SK-MEL-5 melanoma; 102% in the assay on UACC-62 melanoma; 102% in the assay with LOX IMVI melanoma; 112% with SK-MEL-28 melanoma. Moreover, the growth with SK-MEL-2 melanoma is 96.3%.
Turning to `COc1ccc(Nc2cc(C)nc(NCCCNc3ccnc4cc(Cl)ccc34)n2)cc1`, the growth in the assay with K-562 leukemia is -42.2% (active); with MALME-3M melanoma, -86.2% (active); in the assay with MDA-MB-231 breast, -67.7% (active); in the assay on RXF 393 renal it was -90.4% (active); in the assay on SF-268 CNS it was -54.5% (active); in the assay with SF-295 CNS, -78.8% (active). Besides, the growth was -100% (active) with SF-539 CNS; -81.1% (active) in the assay on M14 melanoma; -55.8% (active) in the assay on HCT-15 colon; -70.2% (active) in the assay with HT29 colon; -82.5% (active) in the assay on SNB-75 CNS; 6.85% (active) with SNB-19 CNS. Moreover, the growth in the assay on U251 CNS is -88.8% (active); with PC-3 prostate, 7.12% (active); with SK-MEL-5 melanoma, -100% (active); in the assay on UACC-62 melanoma it was -89.8% (active); with LOX IMVI melanoma it was -80% (active); in the assay on SK-MEL-28 melanoma, -100% (active). In addition, the growth in the assay with SK-MEL-2 melanoma was -94.6% (active).
For `CCN(CC)CCSCCCNc1c2ccc(Cl)cc2nc2ccc(OC)cc12`, the growth in the assay with K-562 leukemia is -13.3% (active); in the assay with MALME-3M melanoma, -69.1% (active); in the assay on MDA-MB-231 breast, -59.9% (active); with SF-268 CNS, -39.2% (active); in the assay on SF-295 CNS, -79% (active); with SF-539 CNS, -75.2% (active). Also, the growth in the assay on UACC-257 melanoma is -77.1% (active); in the assay on M14 melanoma it was -73.7% (active); in the assay with HCT-15 colon it was -30.8% (active); in the assay with HT29 colon, -58.1% (active); with SNB-75 CNS, -97.8% (active); with SNB-19 CNS, -38.4% (active). In addition, the growth with U251 CNS is -70.6% (active); in the assay with PC-3 prostate it was -30.3% (active); in the assay with SK-MEL-5 melanoma it was -99.1% (active); with UACC-62 melanoma it was -72.9% (active); with LOX IMVI melanoma, -80% (active); in the assay on SK-MEL-28 melanoma, -67% (active). For the same compound, the growth in the assay on SK-MEL-2 melanoma is -77.5% (active).
With `Cc1cc(N(CCCNc2ccnc3cc(Cl)ccc23)Cc2ccc3c(c2)OCO3)nc(N2CCOCC2)n1`, the growth was -6.17% (active) with K-562 leukemia; -71.4% (active) in the assay with MALME-3M melanoma; 14.4% with MDA-MB-231 breast; -48% (active) in the assay with RXF 393 renal; 36.6% with SF-268 CNS; -9.78% (active) in the assay with SF-295 CNS. In addition, the growth in the assay with SF-539 CNS was -72.9% (active); in the assay on M14 melanoma, -71.1% (active); with HCT-15 colon it was 4.7% (active); in the assay on HT29 colon, 3.19% (active); in the assay with SNB-75 CNS it was 61.4%; in the assay on SNB-19 CNS, 32.3%. For the same compound, the growth with U251 CNS was 5.18% (active); in the assay with PC-3 prostate, 27.1%; with SK-MEL-5 melanoma, -88.1% (active); in the assay with UACC-62 melanoma, 27.1%; in the assay with LOX IMVI melanoma, -24.2% (active); in the assay with SK-MEL-28 melanoma it was -44.7% (active). Besides, the growth with SK-MEL-2 melanoma was 32.4%.
Turning to `Clc1ccc(Nc2ccnc(NCCCNc3ccnc4cc(Cl)ccc34)n2)cc1`, the growth in the assay on K-562 leukemia is -56.9% (active); in the assay on MALME-3M melanoma, -81% (active); in the assay on MDA-MB-231 breast, -86% (active); in the assay with RXF 393 renal it was -89.3% (active); with SF-268 CNS, -75.8% (active); in the assay on SF-295 CNS, -81.1% (active). The growth in the assay with SF-539 CNS is -96.8% (active); with M14 melanoma, -80% (active); in the assay on HCT-15 colon, -60.6% (active); with HT29 colon, -69.3% (active); with SNB-75 CNS it was -89.2% (active); in the assay with SNB-19 CNS, 4.15% (active). Moreover, the growth with U251 CNS is -93.2% (active); with PC-3 prostate it was -27.5% (active); with SK-MEL-5 melanoma, -100% (active); in the assay with UACC-62 melanoma, -90.5% (active); in the assay with LOX IMVI melanoma, -77.5% (active); in the assay on SK-MEL-28 melanoma, -92.1% (active). Further, the growth with SK-MEL-2 melanoma was -91% (active).
As to `COc1ccc(-c2nc3sccn3c2-c2nc3c([nH]2)C(=O)c2ccccc2C3=O)cc1`, the growth with K-562 leukemia is 84.8%; with MALME-3M melanoma, 151%; in the assay with MDA-MB-231 breast, 96.1%; in the assay on RXF 393 renal, 98.2%; in the assay with SF-295 CNS, 87.2%; in the assay on SF-539 CNS it was 98%. For the same compound, the growth was 89.2% in the assay with UACC-257 melanoma; 130% with M14 melanoma; 87.8% in the assay on HCT-15 colon; 96.2% in the assay on HT29 colon; 81.7% with SNB-75 CNS; 96.4% with SNB-19 CNS. For the same compound, the growth is 87.1% in the assay on U251 CNS; 73.7% in the assay on PC-3 prostate; 89% in the assay with SK-MEL-5 melanoma; 82.2% in the assay on UACC-62 melanoma; 90.7% with LOX IMVI melanoma; 89.6% in the assay on SK-MEL-28 melanoma. Besides, the growth with SK-MEL-2 melanoma is 101%.
Regarding `Cc1cc(Nc2ccc(Cl)cc2)nc(NCCCNc2ccnc3cc(Cl)ccc23)n1`, the growth in the assay with K-562 leukemia is -53.8% (active); in the assay with MALME-3M melanoma it was -82.2% (active); with MDA-MB-231 breast it was -88.2% (active); with RXF 393 renal, -91.9% (active); in the assay with SF-268 CNS, -66.5% (active); with SF-295 CNS, -68.2% (active). For the same compound, the growth was -100% (active) with SF-539 CNS; -87.5% (active) in the assay with M14 melanoma; -54.3% (active) in the assay with HCT-15 colon; -91.4% (active) in the assay with HT29 colon; -94.9% (active) with SNB-75 CNS; -14.3% (active) with SNB-19 CNS. Moreover, the growth in the assay with U251 CNS is -91.3% (active); in the assay on PC-3 prostate, -19.4% (active); in the assay on SK-MEL-5 melanoma it was -99.8% (active); with LOX IMVI melanoma, -83.8% (active); with SK-MEL-28 melanoma, -99.8% (active); in the assay on SK-MEL-2 melanoma it was -93.4% (active).
Take `COc1cc(Nc2ccnc(NCCNc3ccnc4cc(Cl)ccc34)n2)cc(OC)c1`: the growth is 2.17% (active) with K-562 leukemia; -68.3% (active) with MALME-3M melanoma; 27.1% in the assay on MDA-MB-231 breast; 46.2% in the assay with RXF 393 renal; 50.5% in the assay on SF-268 CNS; 39.9% in the assay with SF-295 CNS. For the same compound, the growth is -65.9% (active) in the assay on SF-539 CNS; -79.9% (active) in the assay with M14 melanoma; 28.8% in the assay on HCT-15 colon; 1.76% (active) in the assay on HT29 colon; 68.7% with SNB-75 CNS; 64.2% in the assay on SNB-19 CNS. The growth in the assay on U251 CNS was 9.32% (active); in the assay on PC-3 prostate, 46.5%; in the assay with SK-MEL-5 melanoma, -92.8% (active); in the assay with LOX IMVI melanoma, -37.2% (active); with SK-MEL-28 melanoma, -94.9% (active); in the assay with SK-MEL-2 melanoma it was 48.7%.
